Assay results taken from ChEMBL document CHEMBL3433997, “St. Jude Leishmania screening dataset” (2016).

Key:
Assay type in all cases: functional
[1] = target: Solute carrier family 2, facilitated glucose transporter member 1 (Homo sapiens) (UniProt P11166); assay: ST_JUDE_LEISH: Cytotoxicity at 2uM final concentration against transgenic Leishmania Mexicana promastigotes LmGLUT1 that are glucose transport deficient and complemented with the human glucose transporter GLUT1. Activity is measured by DNA content using SYBR green in vitro
[2] = target: Hexose transporter 1 (Plasmodium falciparum) (UniProt O97467); assay: ST_JUDE_LEISH: Cytotoxicity at 2uM final concentration against transgenic Leishmania Mexicana promastigotes LmPfHT that are glucose transport deficient and complemented with the Plasmodium falciparum hexose transporter. Activity is measured by DNA content using SYBR green in vitro
[3] = target: Glucose transporter (Leishmania mexicana) (UniProt O61059); assay: ST_JUDE_LEISH: Cytotoxicity at 2uM final concentration against transgenic Leishmania Mexicana promastigotes LmGT2 that are glucose transport deficient and complemented with the L. Mexicana glucose transporter 2. Activity is measured by DNA content using SYBR green in vitro

Solute carrier family 2, facilitated glucose transporter member 1 (Homo sapiens), sequence (P11166 whole entry): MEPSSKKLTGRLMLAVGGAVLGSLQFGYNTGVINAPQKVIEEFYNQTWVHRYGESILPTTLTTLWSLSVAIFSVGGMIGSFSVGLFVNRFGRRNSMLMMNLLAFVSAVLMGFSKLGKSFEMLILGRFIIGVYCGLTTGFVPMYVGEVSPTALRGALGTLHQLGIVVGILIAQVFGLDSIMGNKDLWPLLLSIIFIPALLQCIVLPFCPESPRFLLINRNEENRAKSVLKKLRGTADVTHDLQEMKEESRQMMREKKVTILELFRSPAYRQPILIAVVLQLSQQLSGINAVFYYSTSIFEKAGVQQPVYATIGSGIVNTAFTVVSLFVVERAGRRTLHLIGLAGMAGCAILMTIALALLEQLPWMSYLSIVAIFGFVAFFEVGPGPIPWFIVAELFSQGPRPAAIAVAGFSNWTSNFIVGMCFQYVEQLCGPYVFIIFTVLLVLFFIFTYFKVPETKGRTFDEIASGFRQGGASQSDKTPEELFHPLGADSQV

SMILES | inhibition [1] [%] | inhibition [2] [%] | inhibition [3] [%]
CC(C)n1c(C(C)(C)C)cc2c3c(N)nc(N)nc3ccc21 | 52.7 | 62.4 | 44.4
O=C(Nc1ccc(OC2CCN(Cc3ccc(F)cc3)C2)c(Cl)c1)c1ccccc1 (stereo not given) | 8.62 | 9.58 | 4.94
Cc1cc(NC(=O)CCN2CCN(c3cccc(Cl)c3Cl)CC2)ccc1N1CCN(C(C)C)CC1 | -0.22 | -0.39 | -2.11
CC1(C)NC(N)=NC(=N)N1OCCCc1ccc(Cl)cc1Cl | 2.76 | 1.95 | 2.33
Cc1cc(NC(=O)Nc2ccc(C(C)C)cc2)c2ccccc2n1 | 0.71 | 3.51 | -0.45
